High-throughput results: PubChem, several laboratories
FBA Mtb inh = Mtb fructose-bisphosphate aldolase inhibition | P9WQA3 | purified M. tuberculosis FBA, fluorescence read-out | inhibition, % at 1 µM | hit rate 2.3% among 360,000; in the data active = inhibition above about 27%;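 note: 0% = vehicle and 100% = reference inhibitor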
UGM FP inh = inhibitors of M. tuberculosis UDP-galactopyranose mutase; P9WIQ1; purified UGM, fluorescence polarization probe displacement; inhibition, % at 10 µM; hit rate 0.06% among 320,000; AID 504406; in the data active = inhibition above about 10%, passing the limit was not always enough
Target sequence (P9WIQ1 whole entry, looked up): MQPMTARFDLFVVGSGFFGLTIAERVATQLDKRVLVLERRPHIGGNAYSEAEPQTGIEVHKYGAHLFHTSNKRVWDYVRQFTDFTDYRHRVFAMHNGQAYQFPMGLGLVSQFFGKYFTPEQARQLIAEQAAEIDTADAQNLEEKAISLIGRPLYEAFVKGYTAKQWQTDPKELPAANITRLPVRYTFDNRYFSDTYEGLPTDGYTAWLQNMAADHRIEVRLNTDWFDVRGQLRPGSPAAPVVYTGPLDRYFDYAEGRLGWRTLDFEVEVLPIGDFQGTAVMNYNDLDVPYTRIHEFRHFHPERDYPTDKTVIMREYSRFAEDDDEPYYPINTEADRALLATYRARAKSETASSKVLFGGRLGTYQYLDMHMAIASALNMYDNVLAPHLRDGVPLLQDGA
Rv3671c inh = inhibitors of M. tuberculosis serine protease Rv3671c; hit rate 0.048% among 320,000; AID 2606; inhibition, % at 5.96 µM; in the data active = inhibition above about 38%;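 note: extracellular domain of Rv3671c used as enzyme; 0% = enzyme with DMSO and 100% = no enzyme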
RecA splice inh = inhibitors of M. tuberculosis RecA intein splicing; P9WHJ3; cell-free RecA intein splicing, fluorescence; inhibition, % (test concentration not listed); hit rate 0.75% among 290,000; in the data active = inhibition above about 30%;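 note: 0% = vehicle wells and 100% = reference inhibitor control wells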
Mtb bLac sens = beta-lactam sensitization of Mtb H37Rv; inhibition, % at 25 µM; M. tuberculosis H37Rv growth with meropenem, percent inhibition; hit rate 0.27% among 330,000; AID 434955; call rule not given here;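 note: growth measured after seven days incubation then overnight dye step; 0% = bacteria only wells and 100% = bacteria with antibiotic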
GDH-TPI inh = counter-screen for M. tuberculosis FBA inhibitors: GDH-TPI coupled enzymes; GDH-TPI coupled enzyme counterscreen, NADH absorbance; inhibition, % at 4.8 µM; hit rate 1.2% among 360,000; in the data active = inhibition above about 30%;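 note: 0% = DMSO wells and 100% = wells lacking the enzyme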
Active calls of the source: *; ? = inconclusive; / = no result given; + = active, no number. Hits are enriched below; roughly 4% of the tested compounds scored in any of these assays.

SMILES	FBA Mtb inh	UGM FP inh	Rv3671c inh	RecA splice inh	Mtb bLac sens	GDH-TPI inh
Cc1c(C)n2c3c(cccc13)CC2	-4	1	2	-1	3	-6
Cc1ccc(Nc2c(-c3ccco3)nc3ccccn23)cc1	121*	2	3	-3	2	22
CCOc1cc(CN2CCN(c3ccc(C(C)=O)cc3)CC2)ccc1OC	3	-2	9	0	1	38*
CCOC(=O)c1cc2c(nc1N)CCCC2	139*	-3	3	-2	17	17
CCCNC(=O)c1c(N)n(Cc2ccco2)c2nc3ccccc3nc12	/	0	2	-498	1	/
CCC(=O)/C=C1\Sc2ccc(OC)cc2N1CC	0	3	-1	-7	?	31*
CC1(C)CCCC2(C)C1CCC1(C)OC(=O)CCC12 (stereo not drawn)	-1	/	/	/	/	3
O=C1C[C@@H](c2ccc(O[C@@H]3O[C@H](CO)[C@@H](O)[C@H](O)[C@H]3O)cc2)Oc2cc(O)ccc21	1	-2	4	-3	4	34*
COc1ccc(C2CC(c3ccc(F)cc3)=NN2c2ccccc2)cc1OC (stereo not drawn)	11	5	-7	13	78	-10
C=CCn1c(O)c(C=NCCN2CCOCC2)c(=O)[nH]c1=S	-3	1	1	-1	2	48*
Cc1ccc2c(CN3CCN(c4ccccc4)CC3)cc(=O)oc2c1	-2	/	/	/	/	/
CSCCC(NC(=O)c1ccccc1Cl)C(=O)NCCOc1ccc(C)cc1 (stereo not drawn)	2	/	/	/	/	-1
COc1ccc(CNC(=O)COc2cc3c(c4oc(=O)cc(C)c24)CCC(C)(C)O3)c(OC)c1	34*	/	/	/	/	12
COc1cccc(-n2c([S-])c(C(=O)Nc3ccc(S(=O)(=O)N4CCOCC4)cc3)[n+]3cc(C(N)=O)ccc23)c1	-3	4	-4	0	81	31*
CCCC(=O)Nc1c2c(nc3ccccc13)N(c1ccccc1)CC2	192*	-1	0	-8	39	10
CCOC(=O)CC1C(=O)NCCN1C(=O)c1cc2c(=O)n3cccc(C)c3nc2s1 (stereo not drawn)	162*	0	5	-40	-10	12
CN(C)c1ccc(-c2nc3ccccc3n2C)cc1	+	-3	-2	-2	-5	18
